According to PubChem BioAssay (Tox21):
Several values for one entry are separate records, joined by “and”; a condition that tells them apart may be missing. Identical values can stand only once. Results filed as inconclusive are left out. More than one record can exist for a structure, and the calls need not agree. Activity calls are given as the source filed them. Unless noted, calls follow the shape of the dose curve; as a rule, active = well fitted curve in the direction sought with a large enough effect in the repeat runs; inconclusive = weak or mixed curves; inactive = no such curve, though single readings can be large; an effect the other way counts as inactive or inconclusive.

Columns and labels:
[1] = qHTS assay to identify small molecule antagonists of the estrogen related receptor (ERR) signaling pathway from Tox21 library - cell viability counter screen (AID 1224834); also: nearly all actives have a fitted effect of over 30% in size; also: potency is read from the fitted curve at half-maximal effect
Outline: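 CellTiter-Fluor fluorescence measured; ERR cells; 17.5 h compound incubation at 37 C; 30 min reagent step.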

[2] = qHTS assay to identify small molecule agonists of the constitutive androstane receptor (CAR) signaling pathway - cell viability counter screen (AID 1224836); also: nearly all actives have a fitted effect of over 45% in size
Outline: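 Compound titrations (15 concentrations) went onto HepG2-CYP2B6-hCAR cells 4 h after seeding, alongside PK11195 at a final 0.75 uM; a 23 h, 37 C/5% CO2 incubation preceded CellTiter-Fluor viability measurement.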

[3] = qHTS assay to identify small molecule antagonists of the constitutive androstane receptor (CAR) signaling pathway - cell viability counter screen (AID 1224837); also: nearly all actives have a fitted effect of over 45% in size
Outline: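 Using CellTiter-Fluor, viability is scored in HepG2 cells stably carrying hCAR and a 2.2kb CYP2B6 reporter after 23 hr compound exposure across 15 concentrations, with CITCO present at 50 nM.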

[4] = target: Nuclear receptor subfamily 1 group I member 3 (Homo sapiens) (UniProt Q14994); test: qHTS assay to identify small molecule antagonists of the constitutive androstane receptor (CAR) signaling pathway (AID 1224838);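 also: HepG2 cells stably expressing hCAR with CYP2B6 luciferase reporter stimulated by CITCO; nearly all actives have a fitted effect of over 40% in size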
Chain of Nuclear receptor subfamily 1 group I member 3 (Homo sapiens) (Q14994 whole entry, looked up): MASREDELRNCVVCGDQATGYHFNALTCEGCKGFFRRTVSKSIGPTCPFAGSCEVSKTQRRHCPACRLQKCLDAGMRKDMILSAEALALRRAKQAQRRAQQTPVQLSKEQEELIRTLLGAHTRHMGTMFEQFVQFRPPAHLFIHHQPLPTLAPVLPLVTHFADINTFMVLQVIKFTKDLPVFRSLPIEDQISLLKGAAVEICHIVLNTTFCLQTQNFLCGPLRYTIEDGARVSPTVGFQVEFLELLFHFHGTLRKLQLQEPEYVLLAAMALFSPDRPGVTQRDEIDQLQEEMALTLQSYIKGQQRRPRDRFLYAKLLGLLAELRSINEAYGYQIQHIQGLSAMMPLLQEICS
Outline: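 Reporter luminescence was quantified after 24 h exposure of hCAR/CYP2B6-2.2kb double-stable HepG2 cells to compounds at 15 concentrations in the presence of 50 nM CITCO final.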

[5] = target: Nuclear receptor subfamily 1 group I member 3 (Homo sapiens) (UniProt Q14994); test: qHTS assay to identify small molecule agonists of the constitutive androstane receptor (CAR) signaling pathway (AID 1224839);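 also: HepG2 cells stably carrying human CAR and a CYP2B6 luciferase reporter; nearly all actives have a fitted effect of over 15% in size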
Outline: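 In this screen, CAR-driven CYP2B6 promoter activity is measured by luminescence in HepG2-CYP2B6-hCAR cells after 24 h with test compounds and 0.75 uM PK11195 (final concentration).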

[6] = qHTS assay to identify small molecule antagonists of the estrogen related receptor signaling pathway with the pleiotropic PPARgamma coactivator (PGC) from Tox21 10K library - cell viability counter screen (AID 1224840; active = well fitted cell-killing curve with a large enough effect in the repeat runs, not every such curve was filed as active; also: nearly all actives have a fitted effect of over 40% in size; also: potency is read from the fitted curve at half-maximal effect)
Outline: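 Here the PGC/ERR cells serve as a cytotoxicity control: they are exposed to compounds for 17.5 hours at 37 C, and live-cell signal is quantified using CellTiter-Fluor fluorescence.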

[7] = target: Thyrotropin receptor (Homo sapiens) (UniProt P16473); test: qHTS assay to identify small molecule agonists of the thyroid stimulating hormone receptor (TSHR) signaling pathway (AID 1224843; calls by dose curve; also: nearly all actives have a fitted effect of over 45% in size)
Chain of Thyrotropin receptor (Homo sapiens) (P16473 whole entry, looked up): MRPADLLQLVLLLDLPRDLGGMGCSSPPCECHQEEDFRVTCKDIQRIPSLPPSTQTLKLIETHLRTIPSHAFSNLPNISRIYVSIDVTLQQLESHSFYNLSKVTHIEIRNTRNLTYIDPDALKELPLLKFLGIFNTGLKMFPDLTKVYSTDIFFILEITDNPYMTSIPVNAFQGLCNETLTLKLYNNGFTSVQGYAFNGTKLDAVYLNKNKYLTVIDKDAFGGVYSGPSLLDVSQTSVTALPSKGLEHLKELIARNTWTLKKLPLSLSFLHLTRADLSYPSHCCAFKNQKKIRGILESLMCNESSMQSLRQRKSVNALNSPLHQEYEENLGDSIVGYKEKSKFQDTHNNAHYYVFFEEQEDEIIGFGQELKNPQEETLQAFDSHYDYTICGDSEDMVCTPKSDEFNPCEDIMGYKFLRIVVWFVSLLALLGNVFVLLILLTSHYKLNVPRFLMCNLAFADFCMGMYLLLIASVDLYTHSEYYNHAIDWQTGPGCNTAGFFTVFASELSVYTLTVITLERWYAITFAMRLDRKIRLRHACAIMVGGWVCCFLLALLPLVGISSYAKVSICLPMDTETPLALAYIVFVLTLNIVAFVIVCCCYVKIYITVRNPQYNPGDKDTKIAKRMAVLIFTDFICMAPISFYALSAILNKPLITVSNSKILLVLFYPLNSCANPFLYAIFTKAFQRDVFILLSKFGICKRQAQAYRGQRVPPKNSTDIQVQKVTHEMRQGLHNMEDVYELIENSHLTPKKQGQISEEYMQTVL
Outline: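 TSHR-HEK293 cells in agonist mode, 30 min room-temperature step, then cAMP measured by competitive HTRF (cAMP-d2 with anti-cAMP cryptate) after 1 h at room temperature. Tested at 15 concentrations in triplicate.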

[8] = qHTS assay to identify small molecule agonists of H2AX (AID 1224845; active = well fitted activation curve with a large enough effect in the signal ratio in the repeat runs, not every such curve was filed as active; the % refers to the signal ratio)
Outline: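 Wild-type CHO-K1 cells, plated overnight, exposed 3hr at 37C to 15 concentrations (0.76% DMSO final). Lysed, then HTRF anti-pH2AX (S139) cryptate and anti-H2AX-d2 antibodies, 24 hr room temperature; 665/620 nm emission read.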

[9] = qHTS assay to identify small molecule agonists of the hypoxia (HIF-1) signaling pathway (AID 1224846; active = well fitted activation curve with a large enough effect in the signal ratio in the repeat runs, not every such curve was filed as active; the % refers to the signal ratio)
Outline: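 Hypoxia-pathway activation was scored as increased beta-lactamase from an HRE-controlled reporter in ME-180 cells; plated at 2,000 cells per well with 0.5% dialyzed FBS, they were exposed 17 hrs to compounds and then given CCF4-AM.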

[10] = qHTS assay to identify small molecule agonists of H2AX - cell viability counter screen (AID 1224847; calls by dose curve; also: nearly all actives have a fitted effect of over 30% in size; also: potency is read from the fitted curve at half-maximal effect)
Outline: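 Read-out: CellTiter-Glo luminescence, 30 min RT. Cells: wild-type CHO-K1, 1000/well, 10% FBS, plated overnight at 37C. Treatment: 15 concentrations, 3 hr, 37C, 0.76% DMSO.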

[11] = qHTS RealTime-Glo MT Cell Viability Assay in HEK293 cells - 32 hour (AID 1224868); also: top concentration of the series differs between compounds; nearly all actives have a fitted effect of over 50% in size
Outline: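 Viability tracked continuously by luminescence as live cells reduce a prosubstrate for NanoLuc; HEK293 cells preincubated 5 h, compound-treated at 37 C, and read at 0, 8, 16, 24, 32 and 40 h.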

[12] = A CellTox Green Cytotoxicity Assay to monitor cytotoxicity in HEK293 cells - 0 hour (AID 1224869); also: nearly all actives have a fitted effect of over 50% in size
Outline: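 Seeding of HEK293 cells together with cytotoxicity dye preceded a 5 h incubation at 37 C/5% CO2. Test compounds in DMSO were then added and fluorescence monitored across 40 h.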

[13] = qHTS RealTime-Glo MT Cell Viability Assay in HepG2 cells - 40 hour (AID 1224870); also: nearly all actives have a fitted effect of over 50% in size; also: potency is read from the fitted curve at half-maximal effect
Outline: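 HepG2 cells (600/well) mixed with RealTime-Glo MT reagent, settled 5 h at 37 C/5% CO2 before compound addition. Nonlytic NanoLuc luminescence from viable-cell prosubstrate reduction read repeatedly during 40 h treatment at 37 C.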

[14] = target: Luciferin 4-monooxygenase (Photinus pyralis) (UniProt P08659); test: qHTS assay to identify small molecule inhibitors of firefly luciferase (AID 1224835); also: nearly all actives have a fitted effect of over 25% in size
Chain of Luciferin 4-monooxygenase (Photinus pyralis) (P08659 whole entry, looked up): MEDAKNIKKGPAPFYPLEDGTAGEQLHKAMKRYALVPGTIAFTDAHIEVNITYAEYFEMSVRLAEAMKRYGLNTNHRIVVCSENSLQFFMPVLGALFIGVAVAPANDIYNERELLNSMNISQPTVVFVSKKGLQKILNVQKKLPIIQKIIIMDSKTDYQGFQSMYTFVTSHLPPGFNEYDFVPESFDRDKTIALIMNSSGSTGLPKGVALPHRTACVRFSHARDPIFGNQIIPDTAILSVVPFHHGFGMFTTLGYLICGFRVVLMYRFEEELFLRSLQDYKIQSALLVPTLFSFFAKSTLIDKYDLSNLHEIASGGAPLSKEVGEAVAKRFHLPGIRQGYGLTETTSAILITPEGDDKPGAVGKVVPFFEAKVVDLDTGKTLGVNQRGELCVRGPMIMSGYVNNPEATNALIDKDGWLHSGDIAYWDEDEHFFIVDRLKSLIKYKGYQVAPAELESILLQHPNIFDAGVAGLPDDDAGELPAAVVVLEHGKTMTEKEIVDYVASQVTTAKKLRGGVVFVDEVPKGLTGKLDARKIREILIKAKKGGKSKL
Outline: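 Biochemical qHTS: compounds run as interplate titrations against purified firefly enzyme, with D-luciferin and ATP each at its KM concentration. Light output recorded by CCD imaging.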

[15] = qHTS RealTime-Glo MT Cell Viability Assay in HepG2 cells - 24 hour (AID 1224867); also: nearly all actives have a fitted effect of over 50% in size; also: potency is read from the fitted curve at half-maximal effect
Outline: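 Viability was tracked continuously by NanoLuc luminescence from prosubstrate reduced by living HepG2 cells, at successive time points over 40 h of compound exposure. Cells with reagent were preincubated 5 h at 37 °C before compound addition.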

[16] = qHTS assay to identify small molecule agonists of the hypoxia (HIF-1) signaling pathway - cell viability counter screen (AID 1224844; calls by dose curve; also: nearly all actives have a fitted effect of over 50% in size; also: potency is read from the fitted curve at half-maximal effect)
Outline: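 Multiplexed with the HRE beta-lactamase assay, this viability read used CellTiter-Glo luminescence (30 min, RT) on HRE-bla ME-180 cells treated 17 hrs with compounds in 0.5% dialyzed FBS medium.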

[17] = qHTS assay to identify small molecule antagonists of the estrogen related receptor signaling pathway with the pleiotropic PPARgamma coactivator (PGC) from Tox21 10K library (AID 1224841; call rule not given here)
Outline: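 Each well held 2,000 PGC/ERR cells, pre-incubated six hours (37 C, 5% CO2). Test substances in DMSO were added by pin tool and left for 18 h at 37 C before luciferase detection by One-Glo.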

[18] = qHTS assay to identify small molecule agonists of the estrogen related receptor signaling pathway with the pleiotropic PPARgamma coactivator (PGC) from Tox21 10K library (AID 1224842); also: nearly all actives have a fitted effect of over 15% in size
Outline: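 PGC/ERR reporter cell line, 2,000 cells per well, incubated 6 h at 37 C before 23 nL compound in DMSO was added. After 18 h at 37 C, One-Glo luminescence read following 30 min at room temperature.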

[19] = qHTS assay to identify small molecule antagonists of the estrogen related receptor (ERR) signaling pathway from Tox21 library (AID 1224848); also: nearly all actives have a fitted effect of over 50% in size
Outline: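 ERR reporter cell line (from NTP) seeded 2,000 cells/well, rested 6 h at 37 C/5% CO2, then pin-dosed with compounds in DMSO. After 18 h at 37 C, ONE-Glo added; luminescence read after 30 min at room temperature.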

[20] = qHTS assay to identify small molecule agonists of the estrogen related receptor (ERR) signaling pathway from Tox21 library (AID 1224849; calls by dose curve; also: nearly all actives have a fitted effect of over 15% in size); conditions: ERR reporter cell line, ONE-Glo luciferase, 18 h; at 92.4 µM (top of the series)
Outline: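 Six hours post-seeding at 37 C/5% CO2, ERR cells receive DMSO-solubilised compounds; after 18 h at 37 C, ONE-Glo reagent is applied and luminescence recorded.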
% is scaled to controls: 0 for no effect and ±100 for the full control effect.

CCCN[C@H]1CCc2nc(N)sc2C1
inactive: Potency [1] | Potency [2] | Potency [3] | Potency [4] | Potency [5] | Potency [6] | Potency [7] | Potency [8] | Potency [9] | Potency [10] | Potency [11] | Potency [12] | Potency [13]

CCC(=O)/C=C/C1C(C)=CCCC1(C)C (configuration not stated)
inactive: Potency [1] | Potency [14] | Potency [3] | Potency [6] | Potency [7] | Potency [8] | Potency [9] | Potency [15] | Potency [11] | Potency [12] | Potency [13]

CCCCCCCCCCCC[N+](C)(C)C
active: Potency [1] 48.4 µM | Potency [13] 48.9 µM and 49 µM and 43.6 µM
113 µM (active) and inactive: Potency [10]
inactive: Potency [14] | Potency [4] | Potency [5] | Potency [16] | Potency [8] | Potency [12]

CCN(CC)CCOc1ccc(/C(=C(\Cl)c2ccccc2)c2ccccc2)cc1
inactive: Potency [3] | Potency [4] | Potency [5] | Potency [12]
active: Potency [1] 55.6 µM and 26.6 µM | Potency [6] 49.6 µM | Potency [15] 28.1 µM and 23.9 µM | Potency [13] 17.7 µM and 23.9 µM

Cc1ccnc2c1NC(=O)c1cccnc1N2C1CC1
inactive: Potency [1] | Potency [14] | Potency [3] | Potency [4] | Potency [5] | Potency [6] | Potency [7] | Potency [16] | Potency [8] | Potency [9] | Potency [10] | Potency [12] | Potency [13]

Oc1ccc(Cl)cc1Cc1cc(Cl)ccc1O
active: Potency [1] 44.1 µM and 61.1 µM and 29.8 µM | Potency [6] 24.8 µM | Potency [10] 51.4 µM and 31.8 µM | Potency [13] 49.9 µM
inactive: Potency [14] | Potency [3] | Potency [5] | Potency [7] | Potency [8] | Potency [12]
54.9 µM (active) and inactive: Potency [16]

CC1COC(=O)O1 (configuration not stated)
inactive: Potency [14] | Potency [2] | Potency [3] | Potency [4] | Potency [5] | Potency [6] | Potency [17] | Potency [18] | Potency [7] | Potency [16] | Potency [8] | Potency [9] | Potency [10] | Potency [19] | activity change, positive = activation [20] 4.88% and 5.46% | Potency [15] | Potency [11] | Potency [12] | Potency [13]

CC(=O)OCC1=C(C(=O)O)N2C(=O)[C@@H](NC(=O)Cc3cccs3)[C@H]2SC1
inactive: Potency [1] | Potency [14] | Potency [3] | Potency [4] | Potency [5] | Potency [6] | Potency [7] | Potency [8] | Potency [9] | Potency [10] | Potency [11] | Potency [12] | Potency [13]
